GCN5L2 inh-1: qHTS Assay for Inhibitors of GCN5L2; GCN5L2 HAT assay, ThioGlo1 CoA-SH fluorescence; Potency, µM (top dose mostly 58.9 µM), inactives show at the top dose activity change, negative = inhibition, most hits filed as inhibitors; 0.21% of 390,000 active; AID 504327, 2011; note: potency is the fitted concentration of half-maximal effect; % is set by controls: 0 for no effect and ±100 for the full control effect
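ThioGlo1-coupled HAT assay: 20nM GCN5L2, 70uM acetyl-CoA, 75uM H3(1-25) peptide, pH 7.5. Fluorescence read at 340/540nm at start and after 20 min at room temperature.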
TDP1 inh: qHTS Assay for Inhibitors of Tyrosyl-DNA Phosphodiesterase (TDP1); Tyrosyl-DNA phosphodiesterase 1 (Homo sapiens), Q9NUW8; recombinant TDP1, AlphaScreen DNA substrate cleavage; Potency, µM (doses to about 130 µM), inactives show at the top dose activity change, negative = inhibition, actives largely listed as inhibitors; 0.28% of 350,000 active; AID 485290, 2010; note: potency is the fitted concentration of half-maximal effect; % is set by controls: 0 for no effect and ±100 for the full control effect; nearly all actives have a fitted effect of over 40% in size
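Recombinant human Tdp1 (E. coli-expressed, 1 nM final) preincubated with compounds 15 min at room temperature, then 5'-biotin/3'-phosphotyrosine-FITC DNA substrate (15 nM final) added for 5 min. AlphaScreen beads (10 ug/ml final) added 10 min; cleavage lowers signal.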
Lamin A splicing: qHTS Assay for Modulators of Lamin A Splicing; Potency, µM (series often up to 46.1 µM), for the others: top-dose ratio change, negative = inhibition, actives largely listed as inhibitors; 0.01% of 200,000 active; HeLa LMNA splicing GFP/RFP minigene ratio, 48 h; active = well fitted inhibition curve with a large enough effect in the signal ratio, with a control signal flat, not every such curve was filed as active; inconclusive = small, poorly fitted or top-dose-only effect, or effect the other way, or a change in a side signal; the % refers to the signal ratio; note: potency is the fitted concentration of half-maximal effect; % is set by controls: 0 for no effect and ±100 for the full control effect
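S3 HeLa stable clones carrying a lamin A-EGFP splicing minigene plus DsRed2 were seeded at 600 cells/well in Opti-MEM with 2% FBS, pin-dosed and incubated 48 h at 37°C. Acumen cytometry (488 nm) gave the GFP/RFP total-intensity ratio.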
APE1 inh: qHTS Assay for Inhibitors of the Human Apurinic/apyrimidinic Endonuclease 1 (APE1); recombinant APE1, TAMRA/BHQ-2 abasic DNA cleavage fluorescence; Potency, µM (doses to about 65.8 µM), inactives show at the highest dose activity change, negative = inhibition, actives largely listed as inhibitors; 0.35% of 350,000 active; AID 2517, 2012;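 note: potency is the fitted concentration of half-maximal effect; plate controls were vehicle for no effect and reference inhibitor for full effect; nearly all actives have a fitted effect of over 55% in size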
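Readout is kinetic fluorescence (ex 525, em 598 nm) from cleavage of 50 nM TAMRA/BHQ-2 THF abasic duplex by 0.75 nM APE1, compound added 15 min beforehand at RT.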
RECQ1 helicase: qHTS Assay for Inhibitors of RecQ-Like Dna Helicase 1 (RECQ1); ATP-dependent DNA helicase Q1 (Homo sapiens), P46063; RECQ1 DNA unwinding, red fluorescence kinetic read; Potency, µM (highest dose often 57.3 µM), without a hit: top-dose activity, negative = inhibition, actives largely listed as inhibitors; 0.54% of 240,000 active;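 note: potency is the fitted concentration of half-maximal effect; plate controls were vehicle for no effect and no enzyme for full effect; nearly all actives have a fitted effect of over 30% in size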
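50 nM RECQ1T1 preincubated 15 min with compound in Tris pH 8.0 buffer with MgCl2, DTT, Tween-20 and 2.5 ug/ml poly(dI-dC); started with 200 nM TAMRA/BHQ-2 forked duplex and 2 mM ATP. Unwinding read as fluorescence (525/598 nm), two reads 2 h apart.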
BLM helicase inh: qHTS Assay for Inhibitors of Bloom's syndrome helicase (BLM); RecQ-like DNA helicase BLM (Homo sapiens), P54132; recombinant BLM DNA unwinding, fluorescence dequenching; Potency, µM (highest dose often 56.1 µM), inactives show top-dose activity change, negative = inhibition, hits mostly inhibitors; 0.2% of 350,000 active; AID 2528, 2010;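 note: potency is the fitted concentration of half-maximal effect; plate controls were vehicle for no effect and no enzyme for full effect; nearly all actives have a fitted effect of over 35% in size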
Target sequence (P54132 whole entry, looked up): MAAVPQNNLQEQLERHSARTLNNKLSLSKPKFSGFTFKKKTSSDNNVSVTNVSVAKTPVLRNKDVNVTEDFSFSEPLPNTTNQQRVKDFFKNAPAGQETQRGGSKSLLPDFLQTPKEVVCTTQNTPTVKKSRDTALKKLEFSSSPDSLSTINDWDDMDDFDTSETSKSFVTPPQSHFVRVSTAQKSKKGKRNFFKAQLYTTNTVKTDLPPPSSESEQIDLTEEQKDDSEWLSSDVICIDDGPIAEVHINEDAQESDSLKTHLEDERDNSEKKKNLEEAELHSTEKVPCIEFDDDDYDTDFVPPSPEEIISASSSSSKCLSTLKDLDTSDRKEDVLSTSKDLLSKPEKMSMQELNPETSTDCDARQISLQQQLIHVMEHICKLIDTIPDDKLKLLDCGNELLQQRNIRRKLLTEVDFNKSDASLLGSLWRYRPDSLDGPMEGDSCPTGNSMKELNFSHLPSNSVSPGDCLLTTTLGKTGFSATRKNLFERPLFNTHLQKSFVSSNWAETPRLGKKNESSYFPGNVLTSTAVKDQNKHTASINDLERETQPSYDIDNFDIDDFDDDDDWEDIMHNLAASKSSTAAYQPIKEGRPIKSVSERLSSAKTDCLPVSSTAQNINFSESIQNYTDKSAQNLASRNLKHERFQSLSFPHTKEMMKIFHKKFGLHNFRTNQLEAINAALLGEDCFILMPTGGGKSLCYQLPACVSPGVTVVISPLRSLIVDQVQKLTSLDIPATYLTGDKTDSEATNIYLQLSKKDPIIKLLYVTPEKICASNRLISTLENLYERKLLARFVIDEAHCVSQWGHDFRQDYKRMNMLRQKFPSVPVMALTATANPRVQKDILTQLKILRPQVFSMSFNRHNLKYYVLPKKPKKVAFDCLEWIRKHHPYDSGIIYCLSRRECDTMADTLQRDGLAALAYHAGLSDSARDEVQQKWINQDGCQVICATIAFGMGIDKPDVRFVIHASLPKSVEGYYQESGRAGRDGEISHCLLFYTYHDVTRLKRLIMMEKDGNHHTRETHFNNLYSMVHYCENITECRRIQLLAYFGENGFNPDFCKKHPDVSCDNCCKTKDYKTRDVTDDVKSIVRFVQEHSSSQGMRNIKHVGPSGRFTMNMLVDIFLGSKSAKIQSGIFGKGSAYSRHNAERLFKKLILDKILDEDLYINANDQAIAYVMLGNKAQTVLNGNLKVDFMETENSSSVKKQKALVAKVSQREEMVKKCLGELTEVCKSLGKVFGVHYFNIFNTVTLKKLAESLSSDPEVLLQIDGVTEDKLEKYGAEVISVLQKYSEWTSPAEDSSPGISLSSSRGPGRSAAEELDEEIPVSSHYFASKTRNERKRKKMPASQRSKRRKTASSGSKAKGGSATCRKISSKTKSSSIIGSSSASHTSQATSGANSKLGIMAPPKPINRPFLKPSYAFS
GCN5L2 inh-2: qHTS Assay for Inhibitors of GCN5L2: Hit confirmation; shares compounds with GCN5L2 inh-1; GCN5L2 HAT, ThioGlo1 CoA fluorescence, 20 min; Potency, µM, most hits filed as inhibitors; 70% of 140 active; AID 588347, 2011
* = called active by the depositor; i = inactive; ? = inconclusive; / = no result shown; [ ] = another dose, or the depositor's remark. An excerpt weighted towards active compounds, which were near 0.9% of everything screened. Unless noted, calls come from the whole dose curve; as a rule, active = well fitted curve in the direction sought with a large enough effect; inconclusive = small, poorly fitted or top-dose-only effect, or another doubt; inactive = no such curve, though single readings can be large; an effect the other way counts as inactive or inconclusive.

SMILES | GCN5L2 inh-1 | TDP1 inh | Lamin A splicing | APE1 inh | RECQ1 helicase | BLM helicase inh | GCN5L2 inh-2
O=C(Cc1ccc(Cl)cc1Cl)Nc1cccc(S(=O)(=O)Nc2ccccc2F)c1 | ? | 3% | ? | ? | -2% | -3% | ?
COc1ccc(N(CC(=O)NCCSCc2ccco2)S(=O)(=O)c2ccccc2)cc1 | ? | 0% | / | 1% | -5% | -10% | /
COCCCn1c(=S)[nH]c2ccc(N3CCOCC3)cc2c1=O | ? | 0% | -5% | -7% | -5% | -1% | 32*
COC(=O)c1scc2c(=O)cc(C(F)(F)F)[nH]c12 | 22µM* | -5% | / | -1% | -7% | 1% | 36*
CC(=O)NC(c1cc(Cl)c2ccccc2c1O)C1CC1 (configuration not stated) | / | / | / | 41% | / | / | /
CN(Cc1ccco1)c1cc(-c2cccnc2)ncn1 | -4% | / | 20% | -3% | i | -2% | /
COc1cc(CCc2ccccc2)c(C(=O)O)c(O)c1C/C=C(/C)CCC=C(C)C | 14µM* | -3%[56.1 µM] | / | -30% | / | / | 11*
O[C@@H]1COC2[C@@H](O)CO[C@@H]21 (some centres not stated) | 9% | 8% | / | -1% | -7% | 1% | /
O=C(O)c1ccc(N/N=C/c2ccc3c(c2)OCO3)cc1 | -20% | 4% | ? | 5% | -3% | -5% | /
CCS(=O)(=O)C1=NN2C(=N)/C(=C\c3ccc(OS(=O)(=O)c4ccccc4)cc3)C(=O)N=C2S1 | 14µM* | 2% | / | 57% | / | -9% | 10*
O=C(O)c1cccc2c1C(=O)c1ccc(-c3ccc(F)cc3OCc3ccccc3)cc1S2(=O)=O | 22µM* | / | / | 37% | / | / | ?
CC(=O)NC12CC3CC(C1)CC(C(=O)Nc1c(C)n(C)n(-c4ccccc4)c1=O)(C3)C2 | 0% | 4% | / | 53% | / | -3% | /
CSS(=O)(=O)c1cccc2cccnc12 | 8.9µM* | / | / | -1% | -16% | -5% | 5.8*
CNc1ccccc1 | -1% | 0% | / | -4% | 16% | / | /
CCSc1ccccc1C(=O)Nc1ccc(S(=O)(=O)NC(C)=O)cc1 | 18µM* | 6% | / | -3% | i | 5% | ?

From PubChem
